Measurements taken from PubChem BioAssay (EPA / NIEHS).
Results filed as inconclusive are left out. Active and inactive are the calls of the source. How the source made its calls, unless noted: active means hit-call score of the fitted dose curve at least 0.9, where 1 is the maximum; inactive means score below 0.9.

Tests used:
[1] = biological target: Nuclear respiratory factor 1 (Homo sapiens) (UniProt Q16656); test: ATG_NRF1_CIS: Attagene CIS-FACTORIAL HepG2 Assay for human Nuclear Respiratory Factor 1 (NRF1) Orphan Gene (AID 2282987); conditions: HepG2 NRF1 cis-element reporter, Attagene multiplex; actives raise or lower the signal
Outline: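 HepG2 cells transiently transfected with multiple reporter transcription units under cis-regulatory promoter control, so endogenous transcription-factor activity is read. After 24 h compound exposure, reporter mRNA quantified by RT-PCR, fluorescent labelling, HpaI digestion and capillary electrophoresis; bidirectional fitting versus DMSO.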

[2] = biological target: Myc proto-oncogene protein (Homo sapiens) (UniProt P01106); test: ATG_Myc_CIS: Attagene CIS-FACTORIAL HepG2 Assay for human Myelocytomatosis (Myc) Proto-Oncogene Transcription Factor (AID 2282990); conditions: HepG2, Attagene cis-reporter transcription factor activity; actives raise or lower the signal
Outline: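 HepG2 cells transiently transfected with multiple cis-promoter-driven reporter transcription units, so endogenous TF activity is read. After 24 h compound exposure, reporter mRNA was quantified by RT-PCR, 6-FAM labelling, HpaI digestion and capillary electrophoresis; bidirectional fit versus DMSO.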

[3] = ATG_NRF2_ARE_CIS: Attagene CIS-FACTORIAL HepG2 Assay for human Nuclear Factor Erythroid 2 Related Factor 2 (NFR2) response to Antioxidant Response Elements (ARE) (AID 2282992); conditions: HepG2 Attagene ARE/NRF2 reporter, transcription factor activity; actives raise or lower the signal;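 on AC50: reporter mRNA level measured by RT-PCR and capillary electrophoresis fluorescence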
Outline: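 Transient MRTU transfection of HepG2; 24 h compound exposure; TriZol RNA, RT with oligo(dT), PCR, 6-FAM primer extension, HpaI cut, CE. Bidirectional fit vs DMSO.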

[4] = ATG_Oct_MLP_CIS: Attagene CIS-FACTORIAL HepG2 Assay for human Octamer-Binding Transcription Factor (Oct) (AID 2282993); conditions: HepG2 Attagene cis-factorial Oct reporter, mRNA; actives raise or lower the signal
Outline: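 HepG2 cells transiently transfected with cis-promoter-driven multiplexed reporter transcription units, dosed for 24 h. Reporter mRNA quantified by RT-PCR, fluorescent labelling, HpaI digestion and capillary electrophoresis; bidirectional fits versus DMSO baseline.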

[5] = biological target: Cellular tumor antigen p53 (Homo sapiens) (UniProt P04637); test: ATG_p53_CIS: Attagene CIS-FACTORIAL HepG2 Assay for human p53 Transcription Factor (AID 2282994); conditions: HepG2 p53 cis-element reporter, Attagene mRNA; actives raise or lower the signal
Outline: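 HepG2, transient MRTU transfection (cis promoter elements, endogenous TFs); 24 h dosing; RNA isolation, RT-PCR, 6-FAM primer extension, HpaI digest, CE fluorescence; bidirectional fit vs DMSO.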

[6] = biological target: human Peroxisome Proliferator-activated Receptor delta (PPARd), PPARD (gene 5467) (UniProt Q03181); test: ATG_PPARd_TRANS: Attagene TRANS-FACTORIAL HepG2 Assay for human Peroxisome Proliferator-activated Receptor delta (PPARd) (AID 2283002; active means hit-call score of the fitted dose curve at least 0.9, where 1 is the maximum)
Outline: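 HepG2 cells transiently transfected with multiplexed GAL4-UAS reporter units and exogenous chimeric NR-Gal4 proteins; 24 h compound exposure. Reporter mRNA measured by RT-PCR, 6-FAM labelling, HpaI digestion and capillary electrophoresis; gain of signal versus DMSO.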

[7] = biological target: Nuclear receptor subfamily 1 group I member 2 (Homo sapiens) (UniProt O75469); test: ATG_PXR_TRANS: Attagene TRANS-FACTORIAL HepG2 Assay for human Pregnane X Receptor (PXR) (AID 2283008; active means hit-call score of the fitted dose curve at least 0.9, where 1 is the maximum)
Outline: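 Read-out is fluorescence of labelled reporter cDNA fragments separated by capillary electrophoresis after RT-PCR and HpaI digestion. Source: HepG2 cells carrying PXR-GAL4/UAS reporter constructs, treated 24 h; activity fitted upward relative to DMSO.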

[8] = ATG_NF_kB_CIS: Attagene CIS-FACTORIAL HepG2 Assay for human Nuclear Factor Kappa B (NF-kB) (AID 2282991); conditions: HepG2 Attagene cis-factorial NF-kB reporter mRNA; actives raise or lower the signal
Outline: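 HepG2 cells transiently transfected with multiplexed cis-element reporter units measuring endogenous transcription factor activity; reporter mRNA read 24 h after dosing by RT-PCR, fluorescent labelling, HpaI digestion and capillary electrophoresis. Bidirectional fit against DMSO baseline.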

[9] = biological target: human Peroxisome Proliferator-activated Receptor alpha (PPARa), PPARA (gene 5465) (UniProt Q07869); test: ATG_PPARa_TRANS: Attagene TRANS-FACTORIAL HepG2 Assay for human Peroxisome Proliferator-activated Receptor alpha (PPARa) (AID 2283001; active means hit-call score of the fitted dose curve at least 0.9, where 1 is the maximum;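 on AC50: potency for gain of reporter signal over DMSO so agonist or activator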)
Outline: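 Gain-of-signal endpoint: reporter mRNA induction relative to DMSO, detected by fluorescent RT-PCR and capillary electrophoresis. HepG2 cells transiently carried GAL4-UAS-driven reporter units plus NR-Gal4 fusion; exposure lasted 24 h.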

[10] = biological target: human Retinoic Acid Receptor beta (RARb), RARB (gene 5915) (UniProt P10826); test: ATG_RARb_TRANS: Attagene TRANS-FACTORIAL HepG2 Assay for human Retinoic Acid Receptor beta (AID 2283004; active means hit-call score of the fitted dose curve at least 0.9, where 1 is the maximum)
Outline: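 HepG2, transient MRTU transfection, NR–Gal4 chimera, 24 h treatment; RT-PCR plus CE fluorescence detection of reporter mRNA; gain of signal vs DMSO.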

[11] = biological target: Retinoic acid receptor alpha (Homo sapiens) (UniProt P10276); test: ATG_RARa_TRANS: Attagene TRANS-FACTORIAL HepG2 Assay for human Retinoic Acid Receptor alpha (RARa) (AID 2283005; active means hit-call score of the fitted dose curve at least 0.9, where 1 is the maximum)
Outline: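 HepG2 cells transiently transfected with multiple reporter units expressing chimeric RARα-GAL4 fusion, with GAL4-UAS-driven reporters. After 24 h compound exposure, reporter mRNA induction quantified by RT-PCR and capillary electrophoresis with fluorescent labeling; gain-of-signal fitted relative to DMSO control.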

[12] = biological target: Peroxisome proliferator-activated receptor gamma (Homo sapiens) (UniProt P37231); test: ATG_PPARg_TRANS: Attagene TRANS-FACTORIAL HepG2 Assay for human Peroxisome Proliferator-activated Receptor-gamma (PPARg) (AID 2283007; active means hit-call score of the fitted dose curve at least 0.9, where 1 is the maximum)
Outline: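 HepG2 cells transiently transfected with multiplexed GAL4-UAS reporter units and exogenous chimeric NR-Gal4 proteins; reporter mRNA quantified after 24 h compound exposure by RT-PCR, fluorescent labelling, HpaI digestion and capillary electrophoresis; gain-of-signal fitted versus DMSO baseline.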

[13] = biological target: human Retinoic Acid Receptor gamma (RARg), RARG (gene 5916) (UniProt P13631); test: ATG_RARg_TRANS: Attagene TRANS-FACTORIAL HepG2 Assay for human Retinoic Acid Receptor gamma (RARg) (AID 2283009; active means hit-call score of the fitted dose curve at least 0.9, where 1 is the maximum)
Outline: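 Transient transfection of HepG2 with multi-reporter constructs, then 24 h chemical treatment. Total RNA isolated, reverse-transcribed, PCR-amplified, fluorescently labelled and resolved by capillary electrophoresis; activity scored as mRNA induction versus DMSO.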

[14] = BSK_3C_TissueFactor: BioMAP Diversity Plus: 3C Assay for Tissue Factor Biomarker Activity (AID 2282997); conditions: BioMAP 3C HUVEC, tissue factor biomarker readout; actives raise or lower the signal
Outline: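 Values derive from bidirectional curve fitting against DMSO of Tissue Factor ELISA signals, taken 24 h after dosing primary human umbilical vein endothelial cells.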

[15] = BSK_3C_uPAR: BioMAP Diversity Plus: 3C Assay for Urokinase-type plasminogen activator receptor (uPAR) Biomarker Activity (AID 2282998); conditions: BioMAP 3C HUVEC, uPAR biomarker ELISA; actives raise or lower the signal
Outline: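 Human umbilical vein endothelial primary cells were exposed to test chemical for 24 h. Cell-surface uPAR was then quantified by ELISA, and responses were fitted bidirectionally against DMSO as negative control and baseline.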

[16] = BSK_3C_VCAM1: BioMAP Diversity Plus: 3C Assay for Vascular cell adhesion molecule 1 (VCAM1) Biomarker Activity (AID 2282999); conditions: BioMAP 3C HUVEC, VCAM1 ELISA, cytokine-stimulated; actives raise or lower the signal
Outline: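 Human umbilical vein endothelial cells were dosed with compound for 24 h, after which cell-surface VCAM-1 was quantified by ELISA. Bidirectional curve fitting used DMSO as negative control and activity baseline.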

[17] = BSK_4H_Eotaxin3: BioMAP Diversity Plus: 4H Assay for Eotaxin 3 Biomarker Activity (AID 2283000); conditions: primary human endothelial cells (HUVEC); actives raise or lower the signal;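 further: CCL26 protein level quantified by ELISA in parallel with SRB cytotoxicity check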
Outline: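 Endothelial primary cells (human umbilical vein) exposed to compound for 24 h. ELISA detection of Eotaxin-3.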

[18] = BSK_3C_Proliferation: Cell Proliferation Assessment in the BioMAP Diversity Plus: 3C Assay (AID 2283006); conditions: primary human endothelial cells (HUVEC)
Outline: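 Read-out is total protein by SRB absorbance at 560 nm, taken as a proxy for relative cell number. Primary human umbilical vein endothelium cultured below confluence was dosed for 48 h, TCA-fixed and SRB-stained; curves were fitted bidirectionally versus DMSO.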

[19] = ATG_NFI_CIS: Attagene CIS-FACTORIAL HepG2 Assay for human Nuclear Factor I (NFI) (AID 2282989); conditions: HepG2 cis-regulatory reporter, NFI response element transcription; actives raise or lower the signal
Outline: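 HepG2 cells transiently transfected with cis-element-driven multiplexed reporter transcription units, dosed for 24 h. Reporter mRNA quantified by RT-PCR, fluorescent labelling, HpaI digestion and capillary electrophoresis; bidirectional fit versus DMSO baseline.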

[20] = read-out: Intercellular Adhesion Molecule 1 (ICAM1), ICAM1 (gene 3383); test: BSK_3C_ICAM1: BioMAP Diversity Plus: 3C Assay for Intercellular Adhesion Molecule 1 (ICAM1) Biomarker Activity (AID 2283003); conditions: primary human endothelial cells (HUVEC); actives raise or lower the signal
Outline: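 ICAM-1 levels measured by ELISA after HUVEC cultures in the 3C system had been dosed for 24 h. Gain or loss of signal relative to DMSO was fitted in both directions.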

Measured: AC50

Chain of Nuclear receptor subfamily 1 group I member 2 (Homo sapiens) (O75469 whole entry, looked up, the tested form may be a part): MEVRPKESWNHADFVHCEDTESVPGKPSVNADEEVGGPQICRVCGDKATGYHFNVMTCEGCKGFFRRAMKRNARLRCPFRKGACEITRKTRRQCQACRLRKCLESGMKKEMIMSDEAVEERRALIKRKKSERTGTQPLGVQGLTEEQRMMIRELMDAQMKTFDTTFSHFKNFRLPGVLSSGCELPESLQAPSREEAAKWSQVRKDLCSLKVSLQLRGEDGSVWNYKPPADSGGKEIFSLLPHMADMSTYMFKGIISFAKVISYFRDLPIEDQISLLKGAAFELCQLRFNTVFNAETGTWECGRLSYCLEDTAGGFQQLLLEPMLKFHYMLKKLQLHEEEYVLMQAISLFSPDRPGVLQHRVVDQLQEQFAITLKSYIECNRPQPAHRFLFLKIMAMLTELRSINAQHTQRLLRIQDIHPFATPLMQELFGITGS
Chain of Peroxisome proliferator-activated receptor gamma (Homo sapiens) (P37231 whole entry, looked up, the tested form may be a part): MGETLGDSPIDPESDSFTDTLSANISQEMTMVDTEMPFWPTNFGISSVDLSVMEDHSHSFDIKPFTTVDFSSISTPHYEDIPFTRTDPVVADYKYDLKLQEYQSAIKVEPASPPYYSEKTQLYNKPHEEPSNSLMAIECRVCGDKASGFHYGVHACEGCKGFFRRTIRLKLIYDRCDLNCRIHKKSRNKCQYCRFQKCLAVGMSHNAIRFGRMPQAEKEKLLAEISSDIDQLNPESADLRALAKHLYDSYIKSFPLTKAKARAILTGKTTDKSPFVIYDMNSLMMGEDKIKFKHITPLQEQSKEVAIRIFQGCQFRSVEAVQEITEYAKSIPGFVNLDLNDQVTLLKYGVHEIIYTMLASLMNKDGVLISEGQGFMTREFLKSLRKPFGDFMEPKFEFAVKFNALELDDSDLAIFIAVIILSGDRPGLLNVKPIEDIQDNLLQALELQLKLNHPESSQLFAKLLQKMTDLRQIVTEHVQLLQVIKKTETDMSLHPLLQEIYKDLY
Chain of Nuclear respiratory factor 1 (Homo sapiens) (Q16656 whole entry, looked up): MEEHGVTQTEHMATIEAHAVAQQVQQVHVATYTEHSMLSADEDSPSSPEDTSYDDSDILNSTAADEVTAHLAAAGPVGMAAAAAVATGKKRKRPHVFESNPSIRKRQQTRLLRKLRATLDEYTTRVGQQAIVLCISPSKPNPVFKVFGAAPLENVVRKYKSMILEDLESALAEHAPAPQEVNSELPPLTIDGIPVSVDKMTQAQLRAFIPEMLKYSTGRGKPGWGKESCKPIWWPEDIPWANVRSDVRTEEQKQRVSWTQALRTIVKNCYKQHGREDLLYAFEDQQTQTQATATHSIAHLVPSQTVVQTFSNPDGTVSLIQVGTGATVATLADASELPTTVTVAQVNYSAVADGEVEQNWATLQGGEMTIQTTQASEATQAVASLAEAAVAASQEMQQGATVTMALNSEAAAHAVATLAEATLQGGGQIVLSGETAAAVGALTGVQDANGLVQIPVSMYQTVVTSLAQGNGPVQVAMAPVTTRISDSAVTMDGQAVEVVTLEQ
Chain of Retinoic acid receptor alpha (Homo sapiens) (P10276 whole entry, looked up, the tested form may be a part): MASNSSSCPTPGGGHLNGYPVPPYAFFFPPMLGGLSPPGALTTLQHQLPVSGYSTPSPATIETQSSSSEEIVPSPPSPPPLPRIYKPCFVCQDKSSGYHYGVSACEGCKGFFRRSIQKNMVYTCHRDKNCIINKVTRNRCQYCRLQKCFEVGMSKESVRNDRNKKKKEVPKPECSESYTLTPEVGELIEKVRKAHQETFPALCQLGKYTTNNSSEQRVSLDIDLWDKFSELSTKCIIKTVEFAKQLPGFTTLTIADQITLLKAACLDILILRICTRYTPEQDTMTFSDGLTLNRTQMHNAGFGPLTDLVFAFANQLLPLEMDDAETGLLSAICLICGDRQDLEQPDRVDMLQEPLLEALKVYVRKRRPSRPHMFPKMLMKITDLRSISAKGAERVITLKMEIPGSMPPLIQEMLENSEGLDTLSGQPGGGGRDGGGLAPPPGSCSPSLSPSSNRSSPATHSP
Chain of Myc proto-oncogene protein (Homo sapiens) (P01106 whole entry, looked up): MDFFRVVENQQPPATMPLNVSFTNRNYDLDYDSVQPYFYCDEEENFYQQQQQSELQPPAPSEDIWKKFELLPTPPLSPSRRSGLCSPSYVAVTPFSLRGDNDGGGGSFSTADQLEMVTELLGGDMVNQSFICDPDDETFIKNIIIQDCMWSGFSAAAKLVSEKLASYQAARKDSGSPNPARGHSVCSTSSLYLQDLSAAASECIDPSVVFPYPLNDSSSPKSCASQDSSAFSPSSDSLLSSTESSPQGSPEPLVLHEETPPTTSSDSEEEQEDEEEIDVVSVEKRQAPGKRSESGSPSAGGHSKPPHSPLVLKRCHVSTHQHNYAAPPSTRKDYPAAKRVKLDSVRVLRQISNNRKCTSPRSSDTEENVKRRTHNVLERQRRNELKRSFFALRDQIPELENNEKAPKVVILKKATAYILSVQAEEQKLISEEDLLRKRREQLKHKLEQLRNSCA
Chain of human Retinoic Acid Receptor gamma (RARg), RARG (gene 5916) (P13631 whole entry, looked up): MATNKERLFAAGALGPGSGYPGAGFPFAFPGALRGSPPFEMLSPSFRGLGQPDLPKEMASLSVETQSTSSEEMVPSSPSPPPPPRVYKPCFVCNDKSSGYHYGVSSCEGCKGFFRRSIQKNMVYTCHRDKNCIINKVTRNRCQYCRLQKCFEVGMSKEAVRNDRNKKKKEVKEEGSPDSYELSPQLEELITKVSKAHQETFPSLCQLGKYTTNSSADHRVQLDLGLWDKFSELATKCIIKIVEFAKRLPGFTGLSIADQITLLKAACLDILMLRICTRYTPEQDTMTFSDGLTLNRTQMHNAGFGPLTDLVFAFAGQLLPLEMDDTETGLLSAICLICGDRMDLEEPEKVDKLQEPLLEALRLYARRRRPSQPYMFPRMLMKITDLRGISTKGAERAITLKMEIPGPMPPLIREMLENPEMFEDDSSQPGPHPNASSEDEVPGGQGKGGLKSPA
Chain of human Retinoic Acid Receptor beta (RARb), RARB (gene 5915) (P10826 whole entry, looked up, the tested form may be a part): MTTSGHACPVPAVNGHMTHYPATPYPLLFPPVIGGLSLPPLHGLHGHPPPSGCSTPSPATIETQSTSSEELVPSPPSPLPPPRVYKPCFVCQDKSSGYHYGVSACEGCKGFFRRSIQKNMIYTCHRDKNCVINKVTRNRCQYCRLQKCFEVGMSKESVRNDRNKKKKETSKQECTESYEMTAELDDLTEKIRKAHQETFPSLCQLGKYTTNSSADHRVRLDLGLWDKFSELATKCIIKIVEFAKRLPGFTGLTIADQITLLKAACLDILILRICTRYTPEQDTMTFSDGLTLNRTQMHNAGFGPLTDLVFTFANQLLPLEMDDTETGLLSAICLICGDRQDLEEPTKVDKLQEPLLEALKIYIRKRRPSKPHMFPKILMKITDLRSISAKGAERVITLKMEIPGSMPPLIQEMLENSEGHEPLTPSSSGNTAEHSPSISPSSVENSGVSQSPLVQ
Chain of human Peroxisome Proliferator-activated Receptor delta (PPARd), PPARD (gene 5467) (Q03181 whole entry, looked up, the tested form may be a part): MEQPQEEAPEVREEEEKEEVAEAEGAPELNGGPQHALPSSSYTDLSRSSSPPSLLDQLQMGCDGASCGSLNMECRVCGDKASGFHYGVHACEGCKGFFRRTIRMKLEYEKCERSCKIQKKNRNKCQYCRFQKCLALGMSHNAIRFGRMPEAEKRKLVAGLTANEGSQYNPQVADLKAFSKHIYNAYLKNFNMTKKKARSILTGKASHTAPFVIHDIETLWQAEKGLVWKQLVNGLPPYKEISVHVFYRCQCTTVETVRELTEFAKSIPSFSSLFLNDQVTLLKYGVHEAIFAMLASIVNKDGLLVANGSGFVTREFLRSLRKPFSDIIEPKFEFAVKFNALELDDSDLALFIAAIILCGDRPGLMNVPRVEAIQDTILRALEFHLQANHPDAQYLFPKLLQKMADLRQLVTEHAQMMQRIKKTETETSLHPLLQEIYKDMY
Chain of Cellular tumor antigen p53 (Homo sapiens) (P04637 whole entry, looked up): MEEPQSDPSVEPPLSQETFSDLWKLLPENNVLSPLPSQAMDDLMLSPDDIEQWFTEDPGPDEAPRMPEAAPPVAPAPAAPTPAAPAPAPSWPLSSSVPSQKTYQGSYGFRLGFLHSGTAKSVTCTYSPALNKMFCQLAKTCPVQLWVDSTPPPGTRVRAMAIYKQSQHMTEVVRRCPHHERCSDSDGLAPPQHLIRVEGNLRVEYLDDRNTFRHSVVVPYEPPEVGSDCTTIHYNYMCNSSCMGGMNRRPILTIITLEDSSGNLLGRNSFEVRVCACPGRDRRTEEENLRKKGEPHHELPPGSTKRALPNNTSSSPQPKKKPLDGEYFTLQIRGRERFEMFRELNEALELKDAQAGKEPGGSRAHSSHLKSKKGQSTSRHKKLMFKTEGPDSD
Chain of human Peroxisome Proliferator-activated Receptor alpha (PPARa), PPARA (gene 5465) (Q07869 whole entry, looked up, the tested form may be a part): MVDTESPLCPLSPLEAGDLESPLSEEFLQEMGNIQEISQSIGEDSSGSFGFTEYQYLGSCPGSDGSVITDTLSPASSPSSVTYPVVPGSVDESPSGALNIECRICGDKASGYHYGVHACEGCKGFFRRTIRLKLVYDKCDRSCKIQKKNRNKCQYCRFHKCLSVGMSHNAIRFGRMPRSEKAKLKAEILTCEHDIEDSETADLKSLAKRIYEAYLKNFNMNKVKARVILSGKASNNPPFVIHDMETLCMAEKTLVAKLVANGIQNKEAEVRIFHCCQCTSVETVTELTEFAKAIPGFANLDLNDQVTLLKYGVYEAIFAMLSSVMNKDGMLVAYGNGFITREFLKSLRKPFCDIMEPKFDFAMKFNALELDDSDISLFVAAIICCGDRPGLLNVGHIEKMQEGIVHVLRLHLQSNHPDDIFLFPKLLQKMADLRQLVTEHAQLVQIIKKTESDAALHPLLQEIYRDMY

CCCCOC(=O)C(C)CC (stereo not given)
inactive: [1] | [2] | [3] | [4] | [5] | [6] | [7]

CCCCC(CC)COC(=O)/C=C/c1ccc(OC)cc1 (stereo not given)
not listed: [13] | [14] | [15] | [16] | [17] | [18] | [19] | [20]
inactive: all other assays above

CC(C)=CCl
inactive: [1] | [2] | [8] | [3] | [4] | [5] | [9] | [6] | [13]

O=C(O)c1cc(O)c2ccccc2c1O
inactive: [1] | [4] | [5] | [9] | [6] | [13]
active: [2] 43.6 µM | [3] 7.34 µM | [12] 9.25 µM | [7] 2.31 µM

Cc1ccc(S(=O)(=O)N=C=O)cc1
inactive: [1] | [2] | [8] | [3] | [4] | [5] | [6] | [12] | [7]

C[Si]1(C)O[Si](C)(C)O[Si](C)(C)O[Si](C)(C)O[Si](C)(C)O1
inactive: [1] | [2] | [8] | [3] | [4] | [5] | [6] | [12] | [7]

CCOc1ccc(NC(N)=O)cc1
inactive: [1] | [2] | [8] | [3] | [4] | [11] | [12] | [13]

C1CNCCN1
not listed: [6] | [9] | [10] | [11] | [12] | [19] | [20]
inactive: all other assays above

CCOC(=O)/C=C\C(=O)OCC
active: [3] 11.4 µM | [12] 9.4 µM
not listed: [1] | [9]
inactive: all other assays above

COC(C=C(C)CCC=C(C)C)OC
active: [3] 59.2 µM | [12] 57.2 µM
inactive: [1] | [2] | [8] | [4] | [5] | [9] | [6] | [7]

O=C(O)C(F)(F)C(F)(F)C(F)(F)C(F)(F)C(=O)O
not listed: [6] | [9] | [10] | [11] | [19]
inactive: all other assays above

C=C[C@@]1(C)CC(=O)[C@]2(O)[C@@]3(C)[C@@H](O)CCC(C)(C)[C@@H]3[C@H](O)[C@H](OC(C)=O)[C@@]2(C)O1
active: [3] 2.95 µM | [5] 0.983 µM | [9] 3.28 µM | [12] 3.2 µM
inactive: [1] | [2] | [4] | [6] | [10] | [11] | [13]

COc1ccc(-c2coc3cc(O)cc(O)c3c2=O)cc1
active: [1] 25.9 µM | [3] 27.2 µM | [4] 39 µM | [5] 159 µM | [9] 7.31 µM | [12] 27.1 µM | [7] 26.6 µM
inactive: [2] | [10] | [11] | [13]

CCCCCCO
inactive: [1] | [2] | [8] | [3] | [4] | [5] | [12] | [7]

CC(C)CCOCc1ccccc1
inactive: [1] | [2] | [8] | [3] | [4] | [9] | [12] | [7]

C=C(C)C(=O)OCCCCCCCCCCCC
active: [12] 122 µM
not listed: [1] | [10] | [11] | [13]
inactive: all other assays above

CCOB(OCC)OCC
inactive: [1] | [2] | [8] | [3] | [4] | [5] | [9] | [6] | [10] | [11] | [12]
